Shiga toxin inh – Shiga toxin inhibition | Vero cells, Shiga toxin protein synthesis inhibition reporter | AID 2315 | 290,000 tested, 9.2% active | inhibition, % at 38.7 µM; in the data active means inhibition mostly above about 28%, no sharp cut-off; inactive means mostly below about 43%
Pf growth 96h – inhibits malaria parasite growth, 96 h | P. falciparum luciferase reporter growth, 96 h | Potency, µM (highest dose often 28.7 µM), actives largely listed as inhibitors | 320,000 tested, 6.9% active | AID 504834
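Plates of compound plus infected erythrocytes (2% hematocrit, 0.05% parasitemia final) incubate 96 hours, 37 C, 5% CO2. Detection reagent added; reduced luminescence from the parasites' luciferase reporter flags inhibition.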
HCMV antiviral – human cytomegalovirus inhibition. HFF cells, HCMV-luciferase reporter, 72 h; active compounds read low. activity change, negative = inhibition, % at 57.5 µM. 410,000 tested, 4.5% active. AID 1259415; in the data active means activity change below about -60%; inconclusive means no clear call, values can overlap the other calls; inactive means above about -39%
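After 16 h attachment at 37C, HFF cells received test compound and HCMV-luciferase (1 PFU/cell); reporter luminescence read 72 h later, data normalized against buffer-only and known inhibitor Salinomycin.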
Cycloheximide cs – affects cycloheximide protein synthesis inhibition readout, counter-screen; cell reporter, cycloheximide protein synthesis inhibition counterscreen; max response, %; 300,000 tested, 12% active; AID 2314; in the data active means max response mostly above about 13%, no sharp cut-off; inactive means mostly below about 14%; further: read at 38.3 µM for the half of the compounds with a filed dose
Pf growth 48h – P. falciparum growth inhibition at 48 hours (one generation) | P. falciparum luciferase growth in erythrocytes, 48 h | Potency, µM (top dose mostly 28.7 µM), actives largely listed as inhibitors | 310,000 tested, 5.9% active | AID 504832
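Luminescence readout; reporter = integrated firefly luciferase in P. falciparum. RBC culture at 2% hematocrit, 0.1% parasitemia final, 37 C/5% CO2; decreased signal taken as growth inhibition.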
A number is an active result; [ ] = another dose, or the depositor's remark. In the library only some 20% were active in any assay of this set; here they are far more common. Unless noted, the call rests on the fitted dose curve; in most records, active means well fitted inhibition curve with a large enough effect; inconclusive means small, poorly fitted or top-dose-only effect, or another doubt; inactive means no such curve, though single readings can be large or run the other way.

CCCN1C(=O)/C(=C/c2nc3ccccc3c(=O)[nH]2)c2ccccc21 was read as Shiga toxin inh inactive, Pf growth 96h inconclusive, HCMV antiviral inactive, Cycloheximide cs inactive and Pf growth 48h inconclusive.
O=C(OCCOc1ccccc1)c1n[nH]c2ccccc12 was read as Shiga toxin inh 55, Pf growth 96h inactive, HCMV antiviral inactive, Cycloheximide cs 47 and Pf growth 48h inactive.
O=[N+]([O-])c1ccc2c(OCc3nnc(-c4ccccc4Br)o3)ncnc2c1 was read as Shiga toxin inh inactive, Pf growth 96h 9.3µM, HCMV antiviral inactive, Cycloheximide cs inactive and Pf growth 48h inconclusive.
COc1ccc(CCn2c(=N)c(C(=O)NCC3CCCO3)cc3c(=O)n4cccc(C)c4nc32)cc1 (stereo not drawn) was read as Shiga toxin inh inactive, Pf growth 96h inconclusive, HCMV antiviral -108, Cycloheximide cs inactive and Pf growth 48h inconclusive.
Screening Nc1nc(OCc2ccccc2)c2[nH]cnc2n1 returned HCMV antiviral -73.
CCOc1ccc(C2C=C(c3cccc(OC)c3)Nc3nnnn32)cc1 (stereo not drawn) was read as HCMV antiviral inactive.
`c1ccc(-c2nnc(CN3CCCc4ccccc43)o2)cc1` gave Shiga toxin inh inactive, HCMV antiviral inactive, Cycloheximide cs 16 and Pf growth 48h inconclusive.
`CCCc1nc2c(=O)n(C)c(=O)[nH]c2n1CCC` gave Shiga toxin inh inactive, Pf growth 96h 10µM, HCMV antiviral inactive and Cycloheximide cs inactive.
For CC(C)c1ccc(OCC(=O)Nc2c(Cl)ccc3nsnc23)cc1 the results were HCMV antiviral inactive.
`C=C(C(=O)c1ccccc1)C(c1ccccc1)C(C)C(=O)c1ccccc1` (stereo not drawn) gave Shiga toxin inh inactive, Pf growth 96h 11.7µM, HCMV antiviral -88.8, Cycloheximide cs inactive and Pf growth 48h inconclusive.
CC(C)(C)[C@H]1C=C(C(=O)NCc2nc3ccccc3[nH]2)O[C@@H](OCCCCO)C1 was read as Shiga toxin inh inactive, Pf growth 96h 10µM, HCMV antiviral inactive, Cycloheximide cs inactive and Pf growth 48h inconclusive.
Screening CC1CN(CC(O)COC2CCC(C(C)(C)C)CC2)CC(C)O1 (stereo not drawn) returned Shiga toxin inh inactive, Pf growth 96h inconclusive, HCMV antiviral inactive, Cycloheximide cs inactive and Pf growth 48h inactive.
For CN(C)c1cccc(NC(=O)Cc2ccc(F)cc2)c1 the results were Shiga toxin inh inactive, Pf growth 96h inactive, HCMV antiviral inactive, Cycloheximide cs inactive and Pf growth 48h inactive.
O=C(NCc1ccc(Cl)c(Cl)c1)c1ccc2c(c1)OCO2 was read as Shiga toxin inh inactive, Pf growth 96h inconclusive, HCMV antiviral inactive, Cycloheximide cs inactive and Pf growth 48h inactive.
`C(=NN=C1c2ccccc2-c2ccccc21)c1ccc2c(c1)OCO2` gave HCMV antiviral inactive.
Screening Cc1ccc(-n2c(C)nc3c(cnn3-c3ccc(C)c(C)c3)c2=O)cc1C returned Shiga toxin inh inactive, Pf growth 96h inactive, HCMV antiviral -67 and Cycloheximide cs inactive.
Cc1ccc(S(=O)(=O)Nc2ccc(Br)cc2/C=N/n2cnnc2)cc1 was read as Shiga toxin inh inactive, Pf growth 96h 3.7µM, HCMV antiviral inactive, Cycloheximide cs inactive and Pf growth 48h inactive.
CCCCc1ccc(NC(=O)Nc2cccnc2)cc1 was read as Shiga toxin inh 152.9, Pf growth 96h inactive, HCMV antiviral inactive, Cycloheximide cs 76.1 and Pf growth 48h inconclusive.
For Cc1cc(NC(=O)CSc2nccn2C)no1 the results were Shiga toxin inh inactive, Pf growth 96h inactive[5.75 µM], HCMV antiviral inactive, Cycloheximide cs inactive and Pf growth 48h inactive.
`Cc1ccccc1S(=O)(=O)c1c(C)cc(C)n(C(C)C)c1=O` gave Shiga toxin inh inactive, Pf growth 96h inconclusive, HCMV antiviral inactive, Cycloheximide cs inactive and Pf growth 48h inactive.
For CCOc1ccc(C(=O)c2ccncc2)cc1 the results were Shiga toxin inh inactive, HCMV antiviral inactive, Cycloheximide cs inactive and Pf growth 48h inactive.
For COc1ccc(C)cc1NC(=O)CN(c1ccccc1)S(C)(=O)=O the results were Shiga toxin inh inactive, Pf growth 96h inconclusive, HCMV antiviral inactive, Cycloheximide cs inactive and Pf growth 48h inactive.
Screening O=C(Nc1cc(C(F)(F)F)ccc1N1CCCCC1)C1=COCCO1 returned HCMV antiviral inactive.
For C/C(Cc1ccccc1)=N\NC(=O)c1ccc(F)cc1 the results were Shiga toxin inh inactive, Pf growth 96h inconclusive, HCMV antiviral inactive, Cycloheximide cs 26 and Pf growth 48h inactive.

Bioassay records deposited in PubChem by National Center for Advancing Translational Sciences (NCATS).
